Inconclusive results are not listed. Calls of active or inactive are those of the source. Unless noted, calls follow the shape of the dose curve; as a rule, active = well fitted curve in the direction sought with a large enough effect in the repeat runs; inconclusive = weak or mixed curves; inactive = no such curve, though single readings can be large; an effect the other way counts as inactive or inconclusive.
What was measured:
[1] = qHTS assay to identify aromatase inhibitors - cell viability counter screen (AID 743084);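 also: cells stimulated with testosterone during compound exposure; nearly all actives have a fitted effect of over 55% in size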
[2] = target: Aryl hydrocarbon receptor (Homo sapiens) (UniProt P35869); assay: qHTS assay to identify small molecule that activate the aryl hydrocarbon receptor (AhR) signaling pathway (AID 743085);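 also: HG2L7.5c1 human HepG2 liver cells with stably integrated DRE-driven firefly reporter; series mostly up to about 70 µM; nearly all actives have a fitted effect of over 15% in size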
Chain of Aryl hydrocarbon receptor (Homo sapiens) (P35869 whole entry, looked up): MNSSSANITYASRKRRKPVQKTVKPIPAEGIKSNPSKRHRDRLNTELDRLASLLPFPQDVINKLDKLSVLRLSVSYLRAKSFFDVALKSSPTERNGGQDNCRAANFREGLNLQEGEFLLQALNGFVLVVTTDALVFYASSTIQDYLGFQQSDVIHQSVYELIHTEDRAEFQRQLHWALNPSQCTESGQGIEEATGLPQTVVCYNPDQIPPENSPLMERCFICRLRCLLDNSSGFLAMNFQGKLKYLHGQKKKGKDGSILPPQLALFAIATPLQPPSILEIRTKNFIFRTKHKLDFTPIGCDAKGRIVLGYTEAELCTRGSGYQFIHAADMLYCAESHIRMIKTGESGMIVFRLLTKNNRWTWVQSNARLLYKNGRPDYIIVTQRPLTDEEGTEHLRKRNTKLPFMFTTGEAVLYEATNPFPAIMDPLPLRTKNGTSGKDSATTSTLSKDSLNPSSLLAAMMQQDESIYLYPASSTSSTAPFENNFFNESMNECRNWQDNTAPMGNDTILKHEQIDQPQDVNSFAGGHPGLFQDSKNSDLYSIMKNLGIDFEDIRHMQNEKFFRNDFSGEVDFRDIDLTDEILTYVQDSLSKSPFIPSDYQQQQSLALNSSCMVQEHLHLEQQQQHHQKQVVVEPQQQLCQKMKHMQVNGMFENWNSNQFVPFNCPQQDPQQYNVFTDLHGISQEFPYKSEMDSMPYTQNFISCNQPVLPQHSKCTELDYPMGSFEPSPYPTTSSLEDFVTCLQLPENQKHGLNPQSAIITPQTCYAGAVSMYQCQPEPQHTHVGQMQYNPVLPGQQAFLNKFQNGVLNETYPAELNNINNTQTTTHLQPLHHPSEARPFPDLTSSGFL
Procedure, shortened: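 Compounds were tested in HepG2 hepatocellular carcinoma cells harbouring a stably integrated luciferase gene under control of 20 DREs. Increased reporter signal after 24 h treatment at 37C was taken as AhR activation.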

[3] = qHTS assay to identify small molecule that activate the aryl hydrocarbon receptor (AhR) signaling pathway - cell viability counter screen (AID 743086);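 also: HepG2 liver cells carrying the AhR DRE luciferase reporter; series mostly up to about 70 µM; nearly all actives have a fitted effect of over 45% in size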
Procedure, shortened: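 HepG2-AhR-luc (HG2L7.5c1) cells, 4000/well, treated 24 h at 37 C with compound; viability measured as CellTiter-Fluor fluorescence after 30 min in the same wells as the luciferase read.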

[4] = qHTS assay to identify small molecule antagonists of the peroxisome proliferator-activated receptor gamma (PPARg) signaling pathway - cell viability counter screen (AID 743194); details: Potency: co-treated with 50 nM rosiglitazone; also: nearly all actives have a fitted effect of over 55% in size
Procedure, shortened: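 Cytotoxicity counter screen in PPARg-bla HEK293H cells, same wells as reporter assay. Compounds plus 50 nM rosiglitazone (final) for 17 h at 37 C, then viability read by CellTiter-Glo luminescence.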

[5] = qHTS assay for small molecule agonists of the antioxidant response element (ARE) signaling pathway (AID 743202; active = well fitted activation curve with a large enough effect in the signal ratio in the repeat runs, not every such curve was filed as active; the % refers to the signal ratio)
Procedure, shortened: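 HepG2 ARE-bla cells; 16 h treatment at 37 C; FRET-based beta-lactamase fluorescence read after 2 h substrate incubation at room temperature.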

[6] = qHTS assay for small molecule agonists of the antioxidant response element (ARE) signaling pathway - cell viability counter screen (AID 743203; calls by dose curve; also: nearly all actives have a fitted effect of over 55% in size)
Procedure, shortened: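 Luminescence read-out (CellTiter-Glo, 30 min at room temperature) measured cell viability in the same wells as the ARE beta-lactamase reporter. HepG2 ARE-bla cells were treated with compounds for 16 hrs at 37C/5% CO2.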

[7] = qHTS assay for small molecule activators of the heat shock response signaling pathway - cell viability counter screen (AID 743209); also: nearly all actives have a fitted effect of over 50% in size
Procedure, shortened: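 HSE-bla HeLa; 1500 cells/well; overnight 37 C, 5% CO2; compound 5 h 37 C; LiveBLAzer B/G substrate 2.5 h RT; CellTiter-Glo 30 min RT; luminescence.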

[8] = qHTS assay for small molecule activators of the heat shock response signaling pathway (AID 743210; active = well fitted activation curve with a large enough effect in the signal ratio in the repeat runs, with a control signal flat, not every such curve was filed as active; the % refers to the signal ratio;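 also: HeLa cells with beta-lactamase reporter driven by heat shock elements; series mostly up to about 63 µM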)
Procedure, shortened: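 Following overnight attachment, HSE-bla HeLa cells received test compounds for 5 h at 37 C; beta-lactamase activity was then detected via FRET substrate fluorescence.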

[9] = target: Peroxisome proliferator-activated receptor gamma (Homo sapiens) (UniProt P37231); assay: qHTS assay to identify small molecule antagonists of the peroxisome proliferator-activated receptor gamma (PPARg) signaling pathway (AID 743191; calls by dose curve; also: series mostly up to about 63 µM; nearly all actives have a fitted effect of over 30% in size)
Chain of Peroxisome proliferator-activated receptor gamma (Homo sapiens) (P37231 whole entry, looked up): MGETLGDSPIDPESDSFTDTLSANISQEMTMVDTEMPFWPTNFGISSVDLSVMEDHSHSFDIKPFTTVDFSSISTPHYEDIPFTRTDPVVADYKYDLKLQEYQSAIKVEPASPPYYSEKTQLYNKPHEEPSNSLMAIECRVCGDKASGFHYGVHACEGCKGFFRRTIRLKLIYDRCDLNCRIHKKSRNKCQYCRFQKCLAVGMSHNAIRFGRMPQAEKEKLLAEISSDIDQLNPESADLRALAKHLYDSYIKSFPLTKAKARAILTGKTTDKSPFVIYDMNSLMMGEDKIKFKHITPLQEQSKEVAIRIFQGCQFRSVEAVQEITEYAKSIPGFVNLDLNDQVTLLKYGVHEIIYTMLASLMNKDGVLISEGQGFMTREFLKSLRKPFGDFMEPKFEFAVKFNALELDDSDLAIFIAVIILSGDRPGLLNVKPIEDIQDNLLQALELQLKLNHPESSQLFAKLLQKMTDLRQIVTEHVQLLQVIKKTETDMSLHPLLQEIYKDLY
Procedure, shortened: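 GeneBLAzer PPARg UAS-bla HEK293H cells, 5 h post-plating, exposed to compounds 17 h at 37C. LiveBLAzer B/G FRET substrate added for 1 h at room temperature; beta-lactamase reporter read by fluorescence intensity.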

Measured: Potency

CC(C)N(CCC(C(N)=O)(c1ccccc1)c1ccccn1)C(C)C (stereo not drawn)
not listed: [9]
inactive: all other assays above

COC(=O)C(Br)CBr (stereo not drawn)
not listed: [4] | [5] | [9]
inactive: all other assays above

C#CCOC(C(=O)OCCN(C)C)(c1ccccc1)c1ccccc1
inactive: all assays above
